This note sets out measurements from PubChem BioAssay (EPA / NIEHS).

The nature of test [1]: Tanguay_ZF_120hpf_MORT_legacy: (Legacy) Oregon State University Tanguay Lab 120 Hour Post-fertilization zebrafish Assay for Mortality (AID 2283633).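 On AC50: fitted as increase in binary mortality versus DMSO negative control.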 The gist of the method:
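Dechorionated Tropical 5D wild-type zebrafish embryos, one per well from 6 hpf, static exposure in 0.64% DMSO at 28C until 120 hpf. Mortality scored as binary by brightfield microscopy at 24 and 120 hpf.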

Test [2] is described as follows: Tanguay_ZF_120hpf_YSE_legacy: (Legacy) Oregon State University Tanguay Lab 120 Hour Post-fertilization zebrafish Assay for Yolk Sac Edema (AID 2283634).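 On AC50: actives raise the incidence of yolk sac edema above the DMSO baseline.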 The method in brief: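 Dechorionated Tropical 5D wild-type zebrafish embryos were exposed statically, one per well, from 6 to 120 hpf at 28C in 0.64% DMSO. Yolk sac edema was scored present/absent by brightfield at 120 hpf, and dead embryos were excluded.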

Test [3] in a line: Tanguay_ZF_120hpf_AXIS_legacy: (Legacy) Oregon State University Tanguay Lab 120 Hour Post-fertilization zebrafish Assay for Body Axis Malformation (AID 2283635).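 On AC50: potency for an increased fraction of larvae scored with body axis malformation.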 The method in brief:
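Dechorionated wild-type Tropical 5D zebrafish embryos, one per well, statically exposed from 6 hpf to 120 hpf at 28C in 0.64% DMSO final. Body axis malformation scored present/absent by brightfield microscopy at 120 hpf; dead embryos excluded.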

Test [4] is described as follows: Tanguay_ZF_120hpf_EYE_legacy: (Legacy) Oregon State University Tanguay Lab 120 Hour Post-fertilization zebrafish Assay for Eye Malformation (AID 2283636).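 Further: binary presence or absence of eye malformation scored by brightfield in 120 hpf larvae.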 The method in brief:
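Binary brightfield scoring of eye defects at 120 hpf after static exposure from 6 hpf of single pronase-dechorionated wild-type embryos (28C, 0.64% DMSO). Non-mortality endpoints omitted where embryos died; fit vs DMSO.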

Test [5] is described as follows: Tanguay_ZF_120hpf_SNOU_legacy: (Legacy) Oregon State University Tanguay Lab 120 Hour Post-fertilization zebrafish Assay for Snout Malformation (AID 2283637). The gist of the method:
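Binary snout-malformation call at 120 hpf in wild-type 5D embryos, chorion removed by pronase, under static exposure from 6 hpf at 28C (0.64% DMSO). Embryos dying by 24 or 120 hpf excluded.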

Test [6] can be described thus: Tanguay_ZF_120hpf_JAW_legacy: (Legacy) Oregon State University Tanguay Lab 120 Hour Post-fertilization zebrafish Assay for Jaw Malformation (AID 2283638). The gist of the method: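 Dechorionated Tropical 5D wild-type zebrafish embryos, one per well, exposed statically from 6 hpf to 120 hpf at 28C in 0.64% DMSO. Jaw malformation was scored by brightfield microscopy as present or absent. It was not scored in dead embryos.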

The nature of test [7]: Tanguay_ZF_120hpf_PE_legacy: (Legacy) Oregon State University Tanguay Lab 120 Hour Post-fertilization zebrafish Assay for Pericardial Edema (AID 2283640).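 On AC50: potency for increased incidence of pericardial edema versus DMSO baseline.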 The gist of the method:
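Tropical 5D wild-type zebrafish embryos were statically exposed until 120 hpf at 28C, with 0.64% DMSO final. Pericardial edema was scored by brightfield as present or absent; endpoints were not scored in dead embryos.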

Test [8] is described as follows: Tanguay_ZF_120hpf_BRAI_legacy: (Legacy) Oregon State University Tanguay Lab 120 Hour Post-fertilization zebrafish Assay for Brain Malformation (AID 2283641). The gist of the method:
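Tropical 5D wild-type zebrafish embryos exposed statically until 120 hpf at 28C, 0.64% DMSO final, sealed and dark. Brain malformation scored present/absent by brightfield at 120 hpf; dead embryos excluded. Trimethyltin chloride 5uM positive control.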

The nature of test [9]: Tanguay_ZF_120hpf_SOMI_legacy: (Legacy) Oregon State University Tanguay Lab 120 Hour Post-fertilization zebrafish Assay for Somite Malformation (AID 2283647). The method in brief:
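Dechorionated Tropical 5D wild-type zebrafish embryos, one per well from 6 hpf, statically exposed at 28C to 120 hpf in 0.64% DMSO; somite malformation scored present/absent by brightfield; trimethyltin 5 uM positive control; dead embryos not scored.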

A short description of test [10]: Tanguay_ZF_120hpf_PFIN_legacy: (Legacy) Oregon State University Tanguay Lab 120 Hour Post-fertilization zebrafish Assay for Pectoral Fin Malformation (AID 2283648).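 Further: each larva judged yes or no for fin defect by brightfield with dead larvae skipped.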 The gist of the method:
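Pectoral fin malformation was recorded as a binary endpoint at 120 hpf in wild-type Tropical 5D larvae, which had been dechorionated and exposed statically from 6 hpf at 28C in 0.64% DMSO. Dead embryos were excluded.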

A short description of test [11]: Tanguay_ZF_120hpf_CFIN_legacy: (Legacy) Oregon State University Tanguay Lab 120 Hour Post-fertilization zebrafish Assay for Caudal Fin Malformation (AID 2283649). The method in brief:
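Dechorionated Tropical 5D wild-type embryos, one per well from 6 hpf, static exposure to 120 hpf at 28C in 0.64% DMSO. Caudal fin malformation scored by brightfield as present/absent; not scored in dead embryos.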

Test [12] is described as follows: Tanguay_ZF_120hpf_PIG_legacy: (Legacy) Oregon State University Tanguay Lab 120 Hour Post-fertilization zebrafish Assay for Pigmentation Malformation (AID 2283650). The gist of the method: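 Pigment malformation recorded as a binary call at 120 hpf in zebrafish (Tropical 5D) exposed singly from 6 hpf after pronase dechorionation. Static, sealed, 28C exposure, 0.64% DMSO; mortality excludes scoring; positive-direction fit against DMSO.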

Test [13] can be described thus: Tanguay_ZF_120hpf_SWIM_legacy: (Legacy) Oregon State University Tanguay Lab 120 Hour Post-fertilization zebrafish Assay for Swim Bladder Malformation (AID 2283654).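 Further: swim bladder malformation in each larva scored yes or no under brightfield.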 The gist of the method:
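Scoring is binary for swim bladder defects at 120 hpf, by brightfield inspection of zebrafish larvae. Embryos were exposed singly from 6 hpf after pronase dechorionation, at 28C with 0.64% DMSO; mortality excluded scoring.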

A short description of test [14]: Tanguay_ZF_120hpf_TRUN_legacy: (Legacy) Oregon State University Tanguay Lab 120 Hour Post-fertilization zebrafish Assay for Truncated Body (AID 2283655). The gist of the method:
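Dechorionated Tropical 5D wild-type embryos placed singly from 6 hpf and statically exposed to 120 hpf at 28C, final DMSO 0.64%. Truncated body scored as present/absent by brightfield; not scored in dead embryos.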

Test [15] is described as follows: Tanguay_ZF_120hpf_CIRC_legacy: (Legacy) Oregon State University Tanguay Lab 120 Hour Post-fertilization zebrafish Assay for Circulatory Malformation (AID 2283651). The gist of the method:
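Binary circulatory malformation call at 120 hpf by brightfield imaging of zebrafish larvae; chorion removed at 4 hpf, static exposure from 6 hpf in sealed dark plates at 28C, final DMSO 0.64%; non-mortality endpoints skipped if embryo died.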

The nature of test [16]: Tanguay_ZF_120hpf_NC_legacy: (Legacy) Oregon State University Tanguay Lab 120 Hour Post-fertilization zebrafish Assay for Notochord and Tail Malformation (AID 2283656). The method in brief:
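Binary scoring of notochord distortion by brightfield microscopy; embryos dying were not scored. Wild-type Tropical 5D embryos, chorion removed, exposed singly and statically from 6 to 120 hpf, 28C, sealed, 0.64% DMSO.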

The nature of test [17]: Tanguay_ZF_120hpf_OTIC_legacy: (Legacy) Oregon State University Tanguay Lab 120 Hour Post-fertilization zebrafish Assay for Otic Vesicle Malformation (AID 2283639). The gist of the method: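 Binary scoring of otic vesicle defects at 120 hpf in zebrafish (Tropical 5D) held under static exposure at 28C, sealed and shaded, with final DMSO 0.64%. Embryos dying by 24 or 120 hpf excluded; fitted positively against DMSO.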

Molecules are shown by their SMILES. Records with an inconclusive call do not appear. Activity calls are given as the source filed them. How the source made its calls: active means hit-call score of the fitted dose curve at least 0.9, where 1 is the maximum; inconclusive means response in the unintended direction; inactive means score below 0.9.

`Cc1cc(Cl)ccc1OCC(=O)O`: the compound was called inactive in [1], in test [2], in [3], in test [4], in [5] and in test [6]. For the same compound, the outcome in test [7], in test [8], in test [9], in test [10], in [11] and in test [12] was inactive. The compound was classed as inactive in [13] and in test [14].
Take `CCCN(CCC)c1c([N+](=O)[O-])cc(S(N)(=O)=O)cc1[N+](=O)[O-]`: the result in [1], in test [2], in test [3], in [4], in test [5] and in [6] was inactive. For the same compound, the call in test [7], in test [8], in test [9], in test [10], in test [11] and in [12] was inactive. Besides, the call in test [15], in test [13], in test [14] and in test [16] was inactive.
Turning to `COC(=O)N(OC)c1ccccc1COc1ccn(-c2ccc(Cl)cc2)n1`, the concentration at half-maximal activity (AC50) (usually the midpoint of the concentration-response curve, whichever way the signal moves) in test [1] was 367 nM (active). In addition, the outcome in test [2], in test [3], in test [4], in test [5], in [6] and in test [7] was inactive. Further, the compound was called inactive in test [8], in [9], in [10], in test [11], in [12] and in [15]. Moreover, the outcome in test [13], in [14] and in test [16] was inactive.
In the case of `CCON=C(CC)C1=C(O)CC(c2c(C)cc(C)cc2C)CC1=O` (stereo not given), the compound was called inactive in [1], in test [2], in [3], in [4], in test [5] and in test [6]. Further, the result in test [17], in test [7], in test [8], in [9], in test [10] and in [11] was inactive. Besides, the compound was called inactive in test [12], in [13], in test [14] and in test [16].
Turning to `COc1nc(NC(C)C)nc(NC(C)C)n1`, the result in test [1], in test [2], in test [3], in test [4], in test [5] and in [6] was inactive. For the same compound, the compound was called inactive in [17], in test [7], in test [8], in [9], in test [10] and in test [11]. Moreover, the outcome in test [12], in test [15], in test [13], in test [14] and in test [16] was inactive.
`CNC(=O)ON=CC(C)(C)SC`: the compound was called inactive in [1], in test [4], in test [5], in [6], in test [8] and in test [9]. For the same compound, the outcome in [10], in [11], in [12], in test [15], in [13] and in test [16] was inactive. The AC50 is 3470 nM (active) in [2], 2310 nM (active) in test [3], 2810 nM (active) in test [7] and 1070 nM (active) in [14].
